Assay outcomes deposited in PubChem BioAssay by National Center for Advancing Translational Sciences (NCATS).
HT1080NT lethal – qHTS for induction of synthetic lethality in tumor cells producing 2HG: qHTS for the HT-1080-NT fibrosarcoma cell line; HT-1080-NT fibrosarcoma viability, CellTiter-Glo ATP luminescence, 48 h; Potency, µM (titrated, usually from 46.1 µM), for the others: at the top dose activity, negative = less viability, usual class: cytotoxic; 360,000 compounds, 1.6% hits; AID 686970, 2013;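 also: NT is the 2HG producing partner of a matched IDH1 knockdown line; 0% = DMSO-treated cells and -100% = media-only wells without cells; nearly all actives have a fitted effect of over 55% in size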
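750 cells/well, RPMI + 5% FBS; 2 h settle, compound pin-transfer, 48 h at 37 degrees C. CellTiter-Glo 10 min RT, luminescence. Normalized to DMSO and media-only wells.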
S2 tox – Viability Counterscreen for Primary qHTS for Inhibitors of ATXN expression. 400,000 compounds, 0.49% hits. AID 651635, 2014. S2 cells (HEK-293 line with an ATXN2-luciferase reporter) viability, CellTiter-Fluor protease fluorescence, 24 h. Potency, µM (doses to about 56.7 µM), most hits filed as cytotoxic; also: nearly all actives have a fitted effect of over 40% in size
TGFb inhibitor – qHTS for Inhibitors of TGF-b; HepG2 CAGA-GFP TGF-b/SMAD3 reporter, GFP fluorescence, 18 h; TGF-beta stimulated, 500 pg/mL final; Potency, µM (top dose mostly 46.1 µM), for inactives: at the highest dose activity, negative = inhibition, most hits filed as inhibitors; 410,000 compounds, 1.2% hits; AID 588855, 2011; also: % is scaled to controls: 0 for no effect and ±100 for the full control effect; nearly all actives have a fitted effect of over 65% in size
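TGF-beta reporter screen: HEPG2 CAGA-GFP, 1% FBS, 500 pg/mL TGF-beta final, 18 h; per-cell GFP summed per well; curves fitted and categorized by class.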
HT1080 IDH1KD tx – qHTS for induction of synthetic lethality in tumor cells producing 2HG: qHTS for the HT-1080-IDH1KD cell line | 360,000 compounds, 2% hits | Potency, µM (titrated, usually from 46.1 µM), inactives show top-dose activity, negative = toxicity, actives largely listed as cytotoxic | HT-1080 IDH1 knockdown viability, ATP luminescence, 48 h;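 also: 0% = DMSO wells and -100% = cell-free medium wells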
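% activity derives from luminescence (CellTiter-Glo), normalised to DMSO and no-cell wells. HT-1080-IDH1KD cells, 750/well, had 48 h compound exposure at 37 °C.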
ATXN2 expr inh – Primary qHTS for Inhibitors of ATXN expression; Potency, µM (doses to about 57 µM), without a hit: top-dose activity change, negative = inhibition, usual class: inhibitors; AID 1745845, 2022; HEK-293 ATXN2-luciferase reporter, luminescence, 24 h; 360,000 compounds, 0.72% hits; also: % is scaled to controls: 0 for no effect and ±100 for the full control effect; nearly all actives have a fitted effect of over 55% in size
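qHTS (up to 57 uM final) was run with 24 h compound exposure of reporter cells at 37 °C. Each well was multiplexed: SteadyGlo luminescence measured ATXN2-luciferase expression after a fluorogenic Gly-Phe-AFC viability readout (25 uM final).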
HepG2 tox – qHTS for Inhibitors of TGF-b: Cytotox Counterscreen; HepG2 CAGA-GFP viability, ATP luminescence, 18 h; Potency, µM (highest dose often 46.1 µM), inactives show at the top dose activity change, negative = cytotoxicity, hits mostly cytotoxic; 410,000 compounds, 0.76% hits
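CellTiter-Glo luminescence gave cytotoxicity after 18 hours at 37 degrees C. The cells were HepG2 CAGA-GFP in 1% FBS DMEM, stimulated with 500 pg/mL TGF-beta after compound addition. %Activity was normalised to no-cell wells (complete cell-killing) and DMSO (no toxicity), and curves were fitted and classified.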
An asterisk follows results filed as active; [ ] = remark or other dose. A selection: hits, their analogues and other compounds. The true share with any hit is near 3.8%. Calls follow the shape of the dose curve; as a rule, active = well fitted curve in the direction sought with a large enough effect; inconclusive = small, poorly fitted or top-dose-only effect, or another doubt; inactive = no such curve, though single readings can be large; an effect the other way counts as inactive or inconclusive. Potency is read from the fitted curve at half-maximal effect.

Results for CCOC(=O)c1c(NC(=O)c2cc(-c3ccc(OC)c(OC)c3)on2)sc2c1CCCC2 ?
S2 tox: inactive; TGFb inhibitor: 3.4%; ATXN2 expr inh: 4.1%; HepG2 tox: 3.0%

Results for Cc1cccc(-n2ncc3c(NCc4ccccc4)ncnc32)c1 ?
HT1080NT lethal: inconclusive; S2 tox: inconclusive; TGFb inhibitor: inconclusive; HT1080 IDH1KD tx: 18.4µM*; ATXN2 expr inh: 12.5%; HepG2 tox: -21.3%

What do the screens show for `COc1ccc(CNC(=O)C(CCSC)NS(=O)(=O)c2ccc3c(c2)oc(=O)n3C)cc1` (configuration not stated)?
TGFb inhibitor: -2.5%; HepG2 tox: 3.0%

What do the screens show for `CCOc1ccc(C(Nc2cccnc2)c2cc(Cl)c3cccnc3c2O)cc1` (configuration not stated)?
HT1080NT lethal: -26.0%; S2 tox: inconclusive; TGFb inhibitor: inconclusive; HT1080 IDH1KD tx: 14.6µM*; ATXN2 expr inh: inconclusive; HepG2 tox: -34.9%

What do the screens show for `C=C[C@]1(C)C=C2C(=O)[C@@]3(O)OC(=O)[C@@]4(CCCC(C)(C)[C@H]34)[C@@]2(O)CC1`?
HT1080NT lethal: 2.91µM*; S2 tox: 1.78µM*; TGFb inhibitor: inconclusive; HT1080 IDH1KD tx: 2.91µM*; ATXN2 expr inh: 1.58µM*; HepG2 tox: 5.62µM*

Results for COCc1nnc(NC(=O)C2CC(=O)N(c3ccc(C)c(Cl)c3)C2)s1 (configuration not stated) ?
HT1080NT lethal: -13.5%; S2 tox: inactive; TGFb inhibitor: -1.4%; HT1080 IDH1KD tx: -6.9%; ATXN2 expr inh: -6.6%; HepG2 tox: -0.6%

What do the screens show for `Cc1ccc(-n2nc(C)c3c(C(=O)Nc4ccc(C)cc4Cl)cc(C)nc32)cc1`?
S2 tox: inactive; TGFb inhibitor: -1.0%; ATXN2 expr inh: 0.6%; HepG2 tox: -14.8%

How did COc1ccc(OCc2nc3ccccc3n2Cc2ccc(C(C)(C)C)cc2)cc1 do in these assays?
S2 tox: inactive; TGFb inhibitor: 15.8µM*; ATXN2 expr inh: 55.6%; HepG2 tox: -25.8%

Results for COc1ccc2c(c1)[nH]c1c(N3CCN(Cc4ccc5c(c4)OCO5)CC3)ncnc12 ?
HT1080NT lethal: -18.9%; S2 tox: 10µM*; TGFb inhibitor: 20µM*; HT1080 IDH1KD tx: inconclusive; ATXN2 expr inh: 14.1µM*; HepG2 tox: -52.8%

What do the screens show for `O=C(O)c1cccc2c1C(=O)c1ccccc1-2`?
HT1080NT lethal: 10.0%; S2 tox: inactive; TGFb inhibitor: 3.8%; HT1080 IDH1KD tx: inconclusive; ATXN2 expr inh: 9.8%; HepG2 tox: 1.4%

How did CCOC(=O)C1(CCc2ccccc2)CCN(Cc2ccc(OC)cc2)CC1 do in these assays?
HT1080NT lethal: -13.8%; S2 tox: inactive; TGFb inhibitor: -9.7%; HT1080 IDH1KD tx: -1.9%; ATXN2 expr inh: -5.7%; HepG2 tox: -0.7%

Results for CCCCCCCC/C=C\CCCCCCCC(=O)OC[C@@H](O)[C@H]1OC[C@H](O)[C@H]1O ?
S2 tox: inactive

Results for Cc1ccc(NS(=O)(=O)c2ccc3oc(=O)c4ncn(C)c4c3c2)cc1C ?
S2 tox: inactive; TGFb inhibitor: -14.7%; ATXN2 expr inh: -4.1%; HepG2 tox: -27.1%

What do the screens show for `CN(C)CCCN(C(=O)CCc1ccccc1)c1nc2ccc(F)cc2s1`?
HT1080NT lethal: -4.9%; S2 tox: inactive; TGFb inhibitor: 0.0%; HT1080 IDH1KD tx: -3.5%; ATXN2 expr inh: 0.5%; HepG2 tox: -40.0%

What do the screens show for `Cc1ccc(S(=O)(=O)CCSc2n[nH]c(=O)n2-c2ccccc2)cc1`?
HT1080NT lethal: inconclusive; S2 tox: inconclusive; TGFb inhibitor: 0.9%; HT1080 IDH1KD tx: -15.9%; ATXN2 expr inh: -28.0%; HepG2 tox: 24.3%

Results for Cc1c(CCNC(=O)c2ccc(Br)o2)sc2nc(-c3ccc(Cl)cc3)nn12 ?
TGFb inhibitor: 11.2µM*; HepG2 tox: -33.2%

Results for CCCc1cc2c(cc1NC(=O)c1ccccc1F)OCO2 ?
HT1080NT lethal: 7.1%; S2 tox: inactive; TGFb inhibitor: 28.4%; HT1080 IDH1KD tx: 15.3%; ATXN2 expr inh: 0.3%; HepG2 tox: 31.6%

What do the screens show for `S=C1Cc2ccccc2N1`?
HT1080NT lethal: 4.61µM*; S2 tox: 5.62µM*; TGFb inhibitor: 5.62µM*; HT1080 IDH1KD tx: 5.17µM*; ATXN2 expr inh: 6.31µM*; HepG2 tox: 8.91µM*

What do the screens show for `Cc1ccc(-c2ccnc(-n3ncc(C(=O)NCCN4CCOCC4)c3C3CC3)n2)o1`?
S2 tox: inactive

Results for COc1ccc(CNC(=O)COc2ccc(C(=O)c3ccc(F)cc3)cc2)cc1 ?
HT1080NT lethal: inconclusive; S2 tox: inactive; TGFb inhibitor: inconclusive; HT1080 IDH1KD tx: 5.17µM*; ATXN2 expr inh: -26.8%; HepG2 tox: -27.4%

Results for O=[N+]([O-])c1cc(S(=O)(=O)C(F)(F)F)ccc1Sc1nc2ccccc2[nH]1 ?
HT1080NT lethal: inconclusive; S2 tox: inconclusive; TGFb inhibitor: inconclusive; HT1080 IDH1KD tx: 18.4µM*; ATXN2 expr inh: inconclusive; HepG2 tox: -94.7%

Results for O=C1NC(c2ccccc2)=C(c2nc3ccccc3s2)C(c2ccc(O)cc2)N1 (configuration not stated) ?
HT1080NT lethal: 7.94µM*; S2 tox: inconclusive; TGFb inhibitor: inconclusive; HT1080 IDH1KD tx: 5.62µM*; ATXN2 expr inh: inconclusive; HepG2 tox: -80.7%

What do the screens show for `O=C(Cc1cccc2ccccc12)N/N=C/c1ccc2cccc(O)c2n1`?
HT1080NT lethal: inconclusive; S2 tox: inactive; TGFb inhibitor: inconclusive; HT1080 IDH1KD tx: 23.1µM*; ATXN2 expr inh: inconclusive; HepG2 tox: -36.6%

What do the screens show for `CCOc1ccccc1CN1CCN(CC2CC2)CC1CCO` (configuration not stated)?
HT1080NT lethal: -0.1%; S2 tox: inactive; TGFb inhibitor: 2.8%; HT1080 IDH1KD tx: 0.1%; ATXN2 expr inh: 11.5%; HepG2 tox: -0.1%

What do the screens show for `Cc1cc(C)c2c(CCl)cc(=O)oc2c1`?
HT1080NT lethal: inconclusive; S2 tox: inconclusive; TGFb inhibitor: inconclusive; HT1080 IDH1KD tx: 1.3µM*; ATXN2 expr inh: 41.6%; HepG2 tox: -36.8%

Results for Cc1ccc(CN2CC(C(=O)Nc3nc(C)cs3)CC2=O)cc1 (configuration not stated) ?
HT1080NT lethal: -0.5%; S2 tox: inactive; TGFb inhibitor: 1.6%; HT1080 IDH1KD tx: -0.1%; HepG2 tox: 3.5%
